# Reference: the supplement of paper PMC3334620
# Over roughly 33,000 sequences, “E-score (-0.5 to 0.5)” has its median near -0.0059; the highest 2% begin near 0.26. This is one part of a sample in which the highest values are shown more often than they occur.
# Molecular target: T1, Cin5 (UniProt P40917)
# T1 sequence: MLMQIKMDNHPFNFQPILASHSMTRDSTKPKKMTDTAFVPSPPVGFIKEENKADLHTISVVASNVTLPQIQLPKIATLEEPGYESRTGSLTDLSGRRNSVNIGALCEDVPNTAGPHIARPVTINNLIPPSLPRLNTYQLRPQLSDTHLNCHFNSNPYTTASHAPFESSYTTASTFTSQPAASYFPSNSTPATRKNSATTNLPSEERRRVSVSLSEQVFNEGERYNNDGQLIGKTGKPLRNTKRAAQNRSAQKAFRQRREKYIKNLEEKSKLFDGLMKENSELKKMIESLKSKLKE
# Assay: PBM E-score (8-mer binding enrichment) (E-score (-0.5 to 0.5)); higher = stronger / more preferred TF binding
# Conditions: protein concentration: 100 nM; construct: GST-full length
# In short: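 Full-length yeast transcription factors or their DNA-binding domains, GST-tagged and expressed with PURExpress, were applied at about 100-200 nM to universal all-10-mer Agilent arrays. These arrays had been made double-stranded by primer extension on fresh or once-stripped slides. Detection used fluorescent anti-GST, normalisation used masliner, and E-scores for ungapped eight-base words pooled with reverse complements came from the Universal PBM Analysis Suite.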
row,Sequence,PBM E-score
1,GACATTAA,0.0285
2,AGGCTGAC,0.0576
3,TAAAAATA,0.152
4,AGCTTACC,0.226
5,ATAAATTA,0.349
6,GAAAAACA,-0.0228
7,CCGACCGG,-0.211
8,ACTGTTGA,-0.0374
9,ATTAGTAG,0.0962
10,ACCGCTCG,-0.0731
11,CGATTACC,0.143
12,GATTAATA,0.348
13,CTAGATAA,0.0277
14,AAAGATGA,0.00284
15,CACGGGTA,-0.0916
16,CTTAGCTA,0.151
17,CAAGCCTA,-0.16
18,GAAATCAC,0.149
19,ATACAGGG,0.121
20,ACCGTACA,-0.108
21,GGGATTAC,0.264
22,ATCATAAA,0.131
23,AGACGTCA,-0.00622
24,GCACCACA,-0.122
25,ATTGCGTA,0.287

row,Sequence,PBM E-score
1,AGGTGGTA,0.0927
2,CAATACTA,0.0648
3,CAGATGAG,0.0638
4,TATGCTCA,0.132
5,ACAACTTC,0.296
6,GAAGTCCA,-0.133
7,ATAATCGG,0.291
8,AATATTGG,0.154
9,CATATTTA,0.157
10,ACTATCTC,0.121
11,GATGACAC,0.0142
12,ATGCCCCA,-0.0481
13,GTATTAAA,0.149
14,CTTACCTA,0.32
15,ATGCATTA,0.341
16,CCGGGTCG,-0.131
17,ATTAAAAA,0.162
18,CGCGAATC,0.0184
19,AAACTAGA,-0.116
20,AATTTTTC,0.057
21,GCGCTGAA,-0.2
22,AATTATGG,0.156
23,ATTTCCTC,0.09
24,CCATCACG,-0.0302
25,CCGCGTGC,-0.0723

row,Sequence,PBM E-score
1,GAACAGAC,0.0587
2,AACCGTGA,-0.0786
3,CTCCATTA,-0.0341
4,CCGGTTGC,0.00629
5,AGATGATG,0.27
6,CTTTTGGA,-0.0744
7,ACTCATCT,0.156
8,ATAGCTAA,0.0506
9,GCGGCGCC,0.115
10,GACAGCTC,-0.237
11,TATATAAA,0.283
12,ATTTATTA,0.306
13,AAATGATA,0.279
14,GGGTCACC,-0.297
15,AGCCACCT,-0.192
16,ATTCGTAA,0.304
17,CTGATTTA,0.0451
18,GTCGCGAA,-0.0343
19,ATACTAAA,0.265
20,ATATATAC,0.316
21,AGTACGAG,0.0932
22,ACGAAGAA,0.284
23,TAAGCACA,0.314
24,CAGTCCGA,-0.0341
25,AGTGATTA,0.275

row,Sequence,PBM E-score
1,AACTCAAT,0.165
2,GTTACATA,0.266
3,AATGTCAA,0.176
4,TGATGTAA,0.329
5,AGAGCCTG,-0.163
6,AAGGCCCT,-0.136
7,AACTTGCG,-0.0652
8,AAGACAAC,0.274
9,AGTTCCGA,0.123
10,ACATCAGC,0.0733
11,GTATTAAC,0.00428
12,ATAGGCAA,0.157
13,AGGGCCAC,-0.194
14,ACACGCCT,-0.127
15,CGTCTCTA,-0.21
16,ATTGATTC,0.128
17,ACTTAGAC,0.0559
18,AATTATGA,0.257
19,CGATGTAA,0.102
20,CACTGAAC,0.0413
21,GACATAAC,0.276
22,CGCGCCGA,-0.124
23,CAAGTGAG,-0.036
24,AGATTATG,0.248
25,ACTGATTA,0.249

row,Sequence,PBM E-score
1,ATCAAACA,0.274
2,ATGTAAGA,0.274
3,AGTAATAC,0.2
4,GAAGAACA,0.215
5,AGATATAG,0.149
6,GATAAGCC,0.0299
7,AACGTAAA,0.21
8,GTGTATTA,0.273
9,CAGAACGA,0.0474
10,ATATACAA,0.266
11,CATATAAA,0.138
12,CAATGGTA,0.101
13,GGCTCTAA,0.0226
14,GTGCTAAA,0.00722
15,ATCAATTA,0.317
16,TTAATAAA,0.287
17,AACCCATA,0.29
18,ATAGGCCG,-0.185
19,GATTCTTA,0.213
20,ATCTAGAC,-0.125
21,CTACACCA,-0.00077
22,CTAGCCGC,0.0223
23,CAATATTG,0.205
24,CTCGACCC,-0.157
25,GGAACCAC,-0.0344

row,Sequence,PBM E-score
1,AGATTAGA,-0.0761
2,ATGCTTGG,-0.0358
3,CCATAAGC,0.215
4,TATAACAA,0.295
5,GAAATGAA,0.275
6,AGGATAGC,-0.064
7,GTACTCGA,0.0237
8,ATATTACA,0.209
9,AGCGATTA,0.127
10,ACTAATAT,0.234
11,AGTACATG,0.118
12,ACTCTTGC,-0.108
13,CCAGTCCC,-0.0959
14,AAAGTTGC,0.0362
15,ATCGTAAG,0.159
16,GCTAAGCA,0.0676
17,GCTTACCC,0.00966
18,TATCGATA,0.0449
19,CACCTTGA,0.00105
20,CTATACAA,0.00862
21,AATAGAAT,0.106
22,GTACCATA,-0.04
23,GTGTGTCA,0.0629
24,GCCTGATA,-0.0274
25,ATCACGTA,0.269

row,Sequence,PBM E-score
1,ACGAGGTA,0.0339
2,ACATGGTG,0.0908
3,ACTATAGT,0.174
4,TATAGTGA,-0.0129
5,TAATTATA,0.351
6,AAGAGTCA,-0.12
7,GGTATTAA,0.064
8,ACGTGGAA,-0.00812
9,ATATGATA,0.314
10,CATCCCTA,0.122
11,AAGTTGTG,0.265
12,CTATATTC,0.0546
13,GAATGATC,-0.046
14,CCCCCCCA,-0.464
15,GTAAGTAA,0.24
16,CTTAGGTA,0.337
17,ATAACATG,0.0972
18,GGATTACA,0.19
19,CACTGGGC,-0.14
20,CGTGATGA,-0.0266
21,GTAATCTA,0.354
22,CTAGCTAA,0.0272
23,ATTACGGG,0.103
24,GTATCATA,0.274
25,CTAAATAC,0.085

row,Sequence,PBM E-score
1,GCTAATAC,0.153
2,AATGATAA,0.227
3,ATAATAAC,0.206
4,ACTTATCA,0.0834
5,AGTGAGTG,-0.0867
6,GGGACACC,-0.238
7,GAGCTTAC,0.191
8,GCAGCAAC,-0.0419
9,AAATGTAT,0.276
10,CCACAACG,-0.153
11,TATAGTAA,0.324
12,CGGCTCGC,0.0606
13,ACAACCTA,0.0123
14,CCAAATTA,0.187
15,AAATTAGA,0.206
16,AATATTGT,0.28
17,TTAAGTAA,0.423
18,CATGATAG,0.0148
19,ATACTCCA,0.122
20,CTAGTGAC,-0.0966
21,ATTTGGTA,0.252
22,AGCAAGGC,-0.0671
23,ATCATATA,0.269
24,CCGGTACA,-0.00292
25,AATAAGCA,0.176

row,Sequence,PBM E-score
1,TAAACTAA,0.252
2,GATGCTTA,0.0868
3,GTGGGAAC,-0.144
4,AGCTTACA,0.351
5,AATTACAG,0.107
6,AGGAAATA,0.164
7,CCCGATAA,-0.0584
8,GTAAATAA,0.189
9,TTCCGGAA,0.248
10,ACGTCGAT,0.105
11,CTTATATC,0.232
12,CAGTATAA,0.284
13,AGGCCACG,-0.155
14,CGCATCGA,0.182
15,GCACATAA,0.0702
16,AATCTCAA,0.184
17,GGAGCTCC,-0.164
18,CCACGCAG,-0.0201
19,GAACAGGA,-0.126
20,AAAGCATC,0.134
21,AGTGGTCC,-0.116
22,ATGCGCAT,0.332
23,CTAATCGA,0.202
24,GAATGTAA,0.241
25,ATCTCGCC,0.0516
